{"source": "PubChem BioAssay (EPA / NIEHS)", "note": "Results filed as inconclusive are left out. Activity calls are given as the source filed them. How the source made its calls, unless noted: active means hit-call score of the fitted dose curve at least 0.9, where 1 is the maximum; inactive means score below 0.9.", "data": [{"experiment": "CCTE_Harrill_HTTr_Viability_MCF7: CCTE's 6-hour Cell Viability Assessment for the High-Throughput Transcriptomics (HTTr) Platform, in MCF-7 cells cultured in DMEM + 10% fetal bovine serum, Harrill Lab (AID 2284010)", "summary_of_the_method": "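Propidium iodide exclusion, imaged by high-content analysis, gauged viability after a six-hour exposure across eight concentrations. Cells were MCF-7 grown in DMEM with 10% fetal bovine serum; fits run in both directions against DMSO.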", "values": [{"compound": "O=C(O)CCCCCCCCCCCC(=O)O", "outcome": "inactive"}, {"compound": "O=c1c(O)c(-c2ccc(O)cc2)oc2cc(O)cc(O)c12", "outcome": "inactive"}, {"compound": "CC(C)c1ccccc1O", "outcome": "inactive"}, {"compound": "O=C(O)c1ccc(O)cc1", "outcome": "inactive"}, {"compound": "O=[N+]([O-])c1cccc(Cl)c1", "outcome": "inactive"}, {"compound": "CC(C)(C)C1=CC(=O)C(C(C)(C)C)=CC1=O", "outcome": "inactive"}, {"compound": "CN1C(=O)c2ccccc2C1=O", "outcome": "inactive"}, {"compound": "c1ccc(Oc2ccccc2)cc1", "outcome": "inactive"}, {"compound": "CCCCCCOC(=O)CCC", "outcome": "inactive"}]}, {"experiment": "CCTE_Harrill_HTTr_Apoptosis_MCF7: CCTE's 6-hour Apoptosis Assessment for the High-Throughput Transcriptomics (HTTr) Platform, in MCF-7 cells cultured in DMEM + 10% fetal bovine serum, Harrill Lab (AID 2284011)", "summary_of_the_method": "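Read-out: CellEvent Caspase 3/7 Green signal by high content imaging, gain-of-signal indicating apoptosis. MCF-7 cells, DMEM + 10% FBS, eight-point dilution series, 6 h exposure. Curves fitted bidirectionally relative to DMSO negative control.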", "values": [{"compound": "COc1ccc(CCN2CCC(Nc3nc4ccccc4n3Cc3ccc(F)cc3)CC2)cc1", "outcome": "inactive"}, {"compound": "CC(C)C[C@H](NC(=O)OCC1c2ccccc2-c2ccccc21)C(=O)O", "outcome": "inactive"}, {"compound": "CS(=O)(=O)OCCCCOS(C)(=O)=O", "outcome": "inactive"}, {"compound": "CC(C)(C)CC(C)(C)c1ccc(OCCOCC[N+](C)(C)Cc2ccccc2)cc1", "outcome": "inactive"}, {"compound": "O=C(O)CCCCCCCCC(=O)O", "outcome": "inactive"}, {"compound": "c1ccc(CCc2ccccc2)cc1", "outcome": "inactive"}, {"compound": "[O-]n1ccccc1=S.[O-]n1ccccc1=S.[Zn+2]", "outcome": "inactive"}, {"compound": "Brc1ccc(Br)c(Br)c1", "outcome": "inactive"}, {"compound": "CCCSc1ccc2nc(NC(=O)OC)[nH]c2c1", "outcome": "inactive"}, {"compound": "O=C1c2ccccc2C(=O)c2c(O)ccc(O)c21", "outcome": "inactive"}, {"compound": "CCC(C)=O", "outcome": "inactive"}, {"compound": "O=[N+]([O-])c1cccc(Cl)c1", "outcome": "inactive"}, {"compound": "CC1(C)COCN1", "outcome": "inactive"}, {"compound": "CCCCCc1ccco1", "outcome": "inactive"}, {"compound": "O=c1[nH]c(=O)c2cn[nH]c2[nH]1", "outcome": "inactive"}, {"compound": "CC=Cc1ccc(OC)c(OC)c1", "outcome": "inactive"}, {"compound": "Cc1ccc(-c2ccccc2)cc1", "outcome": "inactive"}, {"compound": "Cc1ccc(S(N)(=O)=O)cc1", "outcome": "inactive"}, {"compound": "COC(=O)c1ccc(C)cc1C1=NC(C)(C(C)C)C(=O)N1", "note": "(stereo not given) (tested in a mixture with another compound)", "outcome": "inactive"}, {"compound": "CN1C(=O)c2ccccc2C1=O", "outcome": "inactive"}, {"compound": "Nc1ccn([C@H]2CS[C@@H](CO)O2)c(=O)n1", "outcome": "inactive"}, {"compound": "COCCOCCOCCO", "outcome": "inactive"}, {"compound": "Cc1[nH]c(=O)c(C#N)cc1-c1ccncc1", "outcome": "inactive"}, {"compound": "COc1ccc(COC(C)=O)cc1", "outcome": "inactive"}, {"compound": "C=CC(=O)OCCCC", "outcome": "inactive"}, {"compound": "COC(=O)Nc1ccc(Cl)c(Cl)c1", "outcome": "inactive"}]}, {"experiment": "CCTE_Harrill_HTTr_CellCount_MCF7: CCTE's Cell Proliferation Assessment for the High-Throughput Transcriptomics (HTTr) Platform, Harrill Lab (AID 2284012; active means hit-call score of the fitted dose curve at least 0.9, where 1 is the maximum;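 further: intended direction is loss of nuclei count meaning fewer cells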)", "summary_of_the_method": "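Cell count from high-content imaging of Hoechst-labeled nuclei serves as viability/growth readout. Chemicals were applied to MCF-7 cells in eight concentrations for six hours, with fitting in both directions relative to DMSO.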", "values": [{"compound": "COc1ccc(CCN2CCC(Nc3nc4ccccc4n3Cc3ccc(F)cc3)CC2)cc1", "AC50": "79.2 µM (active)"}, {"compound": "CN(C)CCOc1ccc(/C(=C(/CCCl)c2ccccc2)c2ccccc2)cc1", "outcome": "inactive"}, {"compound": "O=C(O)CCCCCCCCCCCC(=O)O", "outcome": "inactive"}, {"compound": "CC(C)C[C@H](NC(=O)OCC1c2ccccc2-c2ccccc21)C(=O)O", "outcome": "inactive"}, {"compound": "CS(=O)(=O)OCCCCOS(C)(=O)=O", "outcome": "inactive"}, {"compound": "O=c1c(O)c(-c2ccc(O)cc2)oc2cc(O)cc(O)c12", "outcome": "inactive"}, {"compound": "c1ccc(CCc2ccccc2)cc1", "outcome": "inactive"}, {"compound": "OCCc1ccccc1", "outcome": "inactive"}, {"compound": "CC(C)c1ccccc1O", "outcome": "inactive"}, {"compound": "O=C1c2ccccc2C(=O)c2c(O)ccc(O)c21", "outcome": "inactive"}, {"compound": "O=P(O)(O)O", "outcome": "inactive"}, {"compound": "CCC(C)=O", "outcome": "inactive"}, {"compound": "O=C(O)c1ccc(O)cc1", "outcome": "inactive"}, {"compound": "O=[N+]([O-])c1cccc(Cl)c1", "outcome": "inactive"}, {"compound": "CC(=O)CC(=O)Nc1ccccc1", "outcome": "inactive"}, {"compound": "CC(C)(C)C1=CC(=O)C(C(C)(C)C)=CC1=O", "outcome": "inactive"}, {"compound": "O=c1[nH]c(=O)c2cn[nH]c2[nH]1", "outcome": "inactive"}, {"compound": "CN1C(=O)c2ccccc2C1=O", "outcome": "inactive"}, {"compound": "c1ccc(Oc2ccccc2)cc1", "outcome": "inactive"}, {"compound": "CCCCCCOC(=O)CCC", "outcome": "inactive"}]}]}
